Experimental findings from PubChem BioAssay AID1671190 (National Center for Advancing Translational Sciences (NCATS), 2021) are described below.

Where “and” joins values, the source holds several entries; their conditions need not be identical. Identical values can stand only once. Out of some 580,000 compounds screened, about 6,100 (1.1%) were called active. Entries that show only a call come without a potency. Not shown: some 15% with an inconclusive outcome. Calls come from the whole dose curve; as a rule, active = well fitted inhibition curve with a large enough effect; inconclusive = small, poorly fitted or top-dose-only effect, or another doubt; inactive = no such curve, though single readings can be large or run the other way. Many of the other results were omitted from the sample, so actives are more common in it than they were.
Potency is the fitted concentration of half-maximal effect.

For this test, the target named is Polyunsaturated fatty acid lipoxygenase ALOX12 (Homo sapiens) (UniProt P18054). Description: Primary qHTS assay for inhibitors of human arachidonate 12S-lipoxygenase (ALOX12): Round 2. Particulars: purified 12hLO, xylenol orange hydroperoxide absorbance; series mostly up to 108 µM. The source says: Assay Provider: Theodore R. Holman Ph.D. University of California, Santa Cruz, California Human lipoxygenase 12hLO is a member of the closely related lipoxygenase family of enzymes which catalyze the site-specific oxidation of arachidonic acid to various hormone precursor molecules and as such is a candidate for drug development in a variety of disease areas, such as cancer and inflammation. Inhibition of 12hLO activity was screened by utilizing arachidonic acid as a substrate. The extent of hydroperoxide product formation was measured by a secondary chromogenic reaction in which xylenol orange (XO, Sigma-Aldrich, cat. number 39,818-7) reacts with the ferric ions produced from the reaction between the hydroperoxide and ferrous ions. The Fe (III)-XO complex is characterized with red-shifted absorbance at 560 nm. A purified preparation of human 12hLO was supplied by Dr. Holman laboratory, University of California, Santa Cruz.
Sequence of Polyunsaturated fatty acid lipoxygenase ALOX12 (Homo sapiens) (P18054 whole entry, looked up): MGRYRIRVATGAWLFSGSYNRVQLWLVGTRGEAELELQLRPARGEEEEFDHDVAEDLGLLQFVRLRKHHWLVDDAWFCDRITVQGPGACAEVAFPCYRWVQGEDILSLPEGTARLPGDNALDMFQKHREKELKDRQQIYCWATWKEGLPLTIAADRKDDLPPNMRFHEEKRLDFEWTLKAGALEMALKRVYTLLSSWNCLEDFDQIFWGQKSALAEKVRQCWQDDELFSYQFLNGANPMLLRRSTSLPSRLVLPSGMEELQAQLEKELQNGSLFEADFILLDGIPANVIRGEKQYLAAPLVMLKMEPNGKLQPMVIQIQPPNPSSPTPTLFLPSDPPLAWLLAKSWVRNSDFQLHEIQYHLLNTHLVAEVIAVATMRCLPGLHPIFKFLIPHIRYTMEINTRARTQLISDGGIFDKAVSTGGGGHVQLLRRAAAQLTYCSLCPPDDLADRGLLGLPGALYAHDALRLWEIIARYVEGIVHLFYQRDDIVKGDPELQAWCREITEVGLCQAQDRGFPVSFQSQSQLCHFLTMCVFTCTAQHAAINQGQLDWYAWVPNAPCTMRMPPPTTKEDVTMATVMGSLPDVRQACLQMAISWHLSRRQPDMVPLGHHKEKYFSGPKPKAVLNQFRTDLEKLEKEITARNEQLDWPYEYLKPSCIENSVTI
PROTOCOL TABLE SEQUENCE No. (e.g., 1, 2, 3, etc.); […] (e.g., Cells, Incubation, Reagent, etc.); VALUE; DESCRIPTION 1; Enzyme; 3 uL; 150 nM 12hLO enzyme solution dispensed in 1536-well Greiner black, clear bottom plates. 2; Compound; 23 nL; compounds and controls were added. 3; Incubate; 15 min; room temperature. 4; Substrate; 1 uL; 40 uM arachidonic acid (final concentration). 5; Incubate; 30 min; room temperature. 6; Reagent; 4 uL; Fe-XO solution was added to each well. 7; Incubation; 30 min; room temperature 8; Detector; absorbance; Read 1 at 405 nm absorbance using ViewLux (Perkin-Elmer) CCD imager. 9; Detector; absorbance; Read 2 at 573 nm absorbance using ViewLux (Perkin-Elmer) CCD imager. NOTES (numbers refer to sequence above) 1; 150 nM 12hLO (final concentration) in buffer solution (25 mM Hepes, 0.01% Triton X-100, pH 7.0) was dispensed in columns 1, 2, 5-48. Column 1 is neutral (100% activity). Buffer only was dispensed in columns 3 and 4 as no enzyme negative controls. The plates were covered with metal lids with gas-exchange holes. 2; Compounds were pin transferred via a Kalypsys Pin Tool (Wako USA) in column 5-48. Control compound was transferred in column 2, titration of nordihydroguaiaretic acid (NDGA, Sigma-Aldrich, N5023) with top concentration of 20 mM in DMSO then 1:3 dilution in duplicate. Dilution factor of 23 nL into 4 uL final assay volume. 3; Covered assay plates were incubated for 15 min at room temperature. 4; Substrate was added to start the reaction; 40 uM arachidonic acid (Sigma-Aldrich, St. Louis, MO) was dispensed throughout the plate. 6; Chromogenic detection reagent solution (divalent iron/xylenol orange, Fe-XO) was added to each well: 200 uM xylenol orange, 300 uM ferrous ammonium sulfate prepared freshly in 50 mM sulfuric acid. 8, 9; Two absorbance readouts were obtained at 405 nm and at 573 nm using a ViewLux high-throughput CCD plate imager (Perkin-Elmer). The 573 to 405 (Read 2 / Read 1) absorbance ratio was used to compute reaction progress.
Regarding `CCCc1cc(=O)[nH]c(SCc2ccc(C#N)cc2)n1`, the Potency result was “inactive”. As to `COc1ccc(CCc2nnc(NS(=O)(=O)Cc3ccccc3)s2)cc1`, the Potency entry is “inactive”. As for `COc1ccc(/C=C2/S/C(=N/N=C3\CC4CCC3(C)C4(C)C)NC2=O)cc1` (configuration not stated), the Potency entry was “inactive”. `O=C1C=C(c2cccc(Cl)c2O)C[C@@H](c2ccc(F)cc2)C1`: the Potency entry is “inactive”. On to `COc1ccc(CCNC(=O)c2sc(NC(C)C)nc2C)cc1`, for which the Potency result was “inactive”. As for `CCN1C(=O)[C@@H]2[C@@H](c3ccc(-c4ccc(OC)cc4)c(OC)c3)N3CCC[C@@]3(C(=O)OC)[C@@H]2C1=O`, the Potency entry was “inactive”.

Regarding `Clc1cccc(-n2ncc3c(NCCc4ccccc4)ncnc32)c1`, the Potency is 44.7 µM (active) and 8.91 µM (active). Take `CCOc1ccc(S(=O)(=O)NCc2ccc3c(c2)OCO3)cc1C`: the Potency result was “inactive”. The value for `COc1ccc(-c2ccccc2CN)cc1` was “inactive”; that for `CCc1cccc2c(C(=O)CSc3nnnn3C3CC3)c[nH]c12` was “inactive”; that for `CC(=O)c1c(C)[nH]c(C(=O)c2oc3ccc(Cl)cc3c2C)c1C` was “inactive”. Take `Cc1ccccc1-c1cc(C(=O)NCCN2CCNC2=O)c2c(c1)N(C)CCO2`: the Potency entry was “inactive”. For the compound `Cc1cc2nc(-c3ccccc3)c(-c3ccccc3)nc2cc1C`, the Potency entry is “inactive”. As to `O=C(Nc1cccc2cccnc12)C1=C(c2ccccc2)S(=O)(=O)CCO1`, the Potency entry is “inactive”.

Regarding `CCn1nc(C)cc1-c1nn2c(-c3cccc(Cl)c3Cl)nnc2s1`, the Potency result was “inactive”. For `O=C1NC(=O)C(=Cc2cccc(C(F)(F)F)c2)S1`, the Potency result was “inactive”. The value for `CN(CC1CCOC1)C(=O)Nc1cc(F)c(F)c(F)c1` (configuration not stated) was “inactive”; that for `CC1CC(=O)Nc2ccccc2N1S(=O)(=O)c1cccs1` (configuration not stated) was “inactive”; that for `N#CC1=C(N)Oc2[nH]c(=S)[nH]c(=O)c2C12C(=O)Nc1ccccc12` (configuration not stated) was 14.1 µM (active). For `CCN1/C(=C\c2ccc3ccccc3[n+]2CC)Sc2cc(C)ccc21`, the Potency was 35.5 µM (active). The value for `Cc1ccc(Cn2c(N3CCC(C(N)=O)CC3)nc3c2c(=O)n(C)c(=O)n3C)cc1` was “inactive”; that for `O=C(c1ccc(F)c(F)c1)N1CCC([C@@H]2CNC[C@H]2CO)CC1` was “inactive”; that for `CCCCCCC(C)NC(=O)COC(=O)c1n[nH]c(=O)c2ccccc12` (configuration not stated) was “inactive”. For the compound `O=S(=O)(c1cc(Cl)ccc1Cl)N1CCN(Cc2ccco2)CC1`, the Potency entry was “inactive”. The value for `Cc1ccc(C(N)=O)c(OCc2coc(-c3ccccc3)n2)c1` was “inactive”; that for `COc1cc(NS(=O)(=O)c2ccc(N/C=C(\C=O)c3nc4cc(Cl)ccc4o3)cc2)nc(OC)n1` was 22.4 µM (active); that for `CCOC(=O)/C(=C/c1ccc(Cl)s1)c1nccn1C` was “inactive”. On to `CC(C)NC(=O)NC(=O)Cn1cnc2c1c(=O)n(C)c(=O)n2C`, for which the Potency entry was “inactive”. `Cc1ccccc1Nc1scc(-c2ccc(Br)cc2)[n+]1-c1ccccc1C`: the Potency entry was “inactive”. The value for `CC(NS(=O)(=O)c1ccc(F)cc1Cl)C(=O)N1CCCC1` (configuration not stated) was “inactive”; that for `Cc1cc2oc(C(=O)NCc3ccc4c(c3)OCO4)cc(=O)c2cc1C` was “inactive”; that for `CN(C(=O)CN1CCN(c2cc(-c3ccc(OCc4ccccc4)cc3)ncn2)CC1)c1ccccc1` was 10 µM (active). The value for `COc1ccc(NC(=O)c2ccc(Br)o2)cc1NC(=O)c1ccccc1C` was “inactive”. Then `CC(C)C(=O)Nc1ccc(-c2nc3ccccc3o2)cc1`, with “inactive”; and `CC(C)CC(N=C1NC(C)(C)Cc2ccccc21)C(=O)O` (configuration not stated), with “inactive”; and `c1ccc(CN2CCc3c(sc4c3c(N3CCOCC3)nc3nnnn34)C2)cc1`, with “inactive”. For the compound `CC(=O)N1CCN(C(C(=O)O)c2cn(CCC(=O)O)c3cc(Br)ccc23)CC1` (configuration not stated), the Potency entry is “inactive”. For the compound `Cn1c(COc2ccc(Cl)cc2)nnc1SCC(O)COc1ccc(C(C)(C)C)cc1` (configuration not stated), the Potency entry is “inactive”.

Turning to `Cc1cccc(NC2=NC(c3cccnc3)n3c(nc(C)cc3=O)N2)c1` (configuration not stated), the Potency entry was “inactive”.

For `O=C(OCc1cn([C@@H]2C[C@H](c3ccc(Cl)cc3)N(Cc3cccs3)C[C@H]2O)nn1)c1ccccc1`, the Potency result was “inactive”. For `Cc1cccc(N2CCN(c3ccc(C(=O)O)cc3NC(=O)c3ccccc3F)CC2C)c1` (configuration not stated), the Potency is 50.1 µM (active). Then `CC(=O)CCc1ccc(OCC(O)CNC(C)(C)CO)cc1` (configuration not stated), with “inactive”; and `O=C(CCN1C(=O)c2ccccc2S1(=O)=O)Nc1ccc(S(=O)(=O)N2CCCC2)cc1`, with “inactive”; and `CSc1nnc(-c2ccncc2)n1CCCN1CCCC1=O`, with 15.8 µM (active). On to `COc1ccc(Br)cc1/C=N/Nc1ccc(S(=O)(=O)Nc2ccccc2C(=O)O)cc1[N+](=O)[O-]`, for which the Potency is 14.1 µM (active). Take `Cc1cc(=O)oc2c(C)c(OC(C)C(=O)NCc3ccc(S(N)(=O)=O)cc3)ccc12` (configuration not stated): the Potency entry is “inactive”. Turning to `Cc1noc(/C=C/c2ccco2)c1S(=O)(=O)N1CCC(C(=O)Nc2ccc(Cl)cn2)CC1`, the Potency entry is “inactive”. Turning to `O=C(c1cccc(F)c1)N1CCN(c2ccc([N+](=O)[O-])c3cccnc23)CC1`, the Potency is 39.8 µM (active). With `COCCCNC(=O)CCn1ccc2cc(S(=O)(=O)N3CCCCC3)ccc21`, the Potency entry is “inactive”.

With `COc1ccc2cc(S(=O)(=O)c3ccc(Cl)c(Cl)c3)c(=O)oc2c1`, the Potency entry is “inactive”.

Take `COc1ccc(C(=O)NCc2nnc3cc(-c4nc(C)no4)ccn23)cc1`: the Potency result was “inactive”. For `CCc1ccc(-c2csc(NC(=O)c3nn(CC)c(=O)c4ccccc34)n2)cc1`, the Potency result is “inactive”.
